TexasRed fluor – Texas Red fluorescence interference in TRb-SRC2 counter-screen; TRb/SRC2 Texas Red total fluorescence interference; Potency, µM (series often up to 106 µM), inactives show top-dose fluorescence change, negative = quenching; hit rate 0.29% among 280,000; AID 1479; active = well fitted curve in either direction with a large enough effect; inconclusive = small, poorly fitted or top-dose-only effect; also: potency is read from the fitted curve at half-maximal effect; % is scaled to controls: 0 for no effect and ±100 for the full control effect
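Flags fluorescent or light-absorbing compounds by total fluorescence, S + 2P, at 555 nm excitation and 632 nm emission. Mixture: 20 nM Texas Red SRC2 peptide, 0.6 uM human TRb LBD, 1 uM T3, 5% DMSO; compound exposure 5 h at ambient temperature.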
JMJD2E inh – inhibitors of human JMJD2E histone demethylase; JMJD2E catalytic domain, FDH-coupled NADH fluorescence (FDH is formaldehyde dehydrogenase); B2RXH2; Potency, µM (top dose mostly 57.1 µM), for inactives: top-dose activity change, negative = inhibition, hits mostly inhibitors; hit rate 1.6% among 230,000; active = well fitted inhibition curve with a large enough effect, not every such curve was filed as active; inconclusive = small, poorly fitted or top-dose-only effect, or another doubt; inactive = no such curve, though single readings can be large or run the other way;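 also: potency is read from the fitted curve at half-maximal effect; 0% = wells with enzyme and -100% = buffer wells without enzyme; nearly all actives have a fitted effect of over 50% in size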
Coupling enz – inhibits coupling enzyme system, counter-screen for aldolase hits. activity change, negative = inhibition, % at 58.2 µM, hits read low. coupling enzyme system counterscreen, AmpLite Red fluorescence. hit rate 0.67% among 290,000; in the data active = activity change below about -30%; also: % is scaled to controls: 0 for no effect and ±100 for the full control effect
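Coupling enzymes only (glyceraldehyde-3-phosphate) + compound, at 57.5 uM final, 10 min RT; add substrate/coupling/AmpLite Red mix, 20 min RT; fluorescence ex 525/em 598 nm. Actives flag coupling-system interference.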
HTT ATP protect – cytoprotection in Huntington HTT-Q103 PC12 cell model; PC12 HTT-Q103 induced, cytoprotection, ATP luminescence, 40 h; Potency, µM (highest dose often 56.4 µM), without a hit: cytoprotection (ATP increase), hits mostly activators; hit rate 0.14% among 230,000; AID 1471; also: potency is read from the fitted curve at half-maximal effect; % of control where 0% means no effect; nearly all actives have a fitted effect of over 45% in size
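Readout: ATPlite luminescence (ATP level). Model: stable PC12, inducible Htt exon1 Q103-GFP. Inducer: tebufenozide, 100 nM final. Compounds: dose series. No G418 in medium.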
TRb-SRC2 inh – TRbeta-SRC2 interaction inhibition | P10828 | Potency, µM (highest dose often 106 µM), for inactives: at the highest dose activity change, negative = inhibition, usual class: inhibitors | AID 1469 | TRbeta-SRC2 peptide binding, fluorescence polarization; receptor liganded with 1 µM T3 | hit rate 0.065% among 280,000;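 also: potency is read from the fitted curve at half-maximal effect; plate controls were bound peptide for no effect and peptide without receptor for full effect; nearly all actives have a fitted effect of over 50% in size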
Target sequence (P10828 whole entry, looked up): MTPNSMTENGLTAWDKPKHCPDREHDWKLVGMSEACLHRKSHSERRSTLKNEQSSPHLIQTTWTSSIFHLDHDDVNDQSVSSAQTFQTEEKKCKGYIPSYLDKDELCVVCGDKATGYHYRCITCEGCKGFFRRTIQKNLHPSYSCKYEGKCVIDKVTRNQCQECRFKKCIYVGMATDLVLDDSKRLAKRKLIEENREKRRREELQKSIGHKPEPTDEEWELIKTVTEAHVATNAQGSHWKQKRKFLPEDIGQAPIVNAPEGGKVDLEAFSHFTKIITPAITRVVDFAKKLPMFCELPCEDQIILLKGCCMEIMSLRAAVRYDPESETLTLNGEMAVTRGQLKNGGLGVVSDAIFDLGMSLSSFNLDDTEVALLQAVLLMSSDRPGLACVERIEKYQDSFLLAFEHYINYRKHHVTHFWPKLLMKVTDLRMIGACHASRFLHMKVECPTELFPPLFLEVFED
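Assay buffer: 20 mM Tris-HCl, 100 mM NaCl, 10% glycerol, 1 mM EDTA, 0.01% NP-40, 1 mM DTT, 1 uM T3, 5% DMSO; TRb LBD 0.6 uM, Texas Red SRC2 20 nM; FP after 5 hr.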
HttQ103 aggreg – reduces HttQ103-GFP aggregates in PC12 cells | Potency, µM (highest dose often 46.1 µM), inactives show at the top dose activity change, negative = inhibition, actives largely listed as inhibitors | hit rate 1.1% among 220,000 | PC12 HttQ103-GFP aggregates, Acumen cytometry, 40 h | AID 1688; also: potency is read from the fitted curve at half-maximal effect; % is scaled to controls: 0 for no effect and ±100 for the full control effect; nearly all actives have a fitted effect of over 60% in size
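Multiplexed with ATP-based cell death, this channel scores GFP aggregates in PC12 cells expressing inducible HTTex1-Q103-GFP. Induction used 100 nM tebufenozide; compounds were tested in concentration series.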
Active calls of the source: *; ? = inconclusive; . = no result given; ! = not confirmed by another sample; [ ] = dose if it differs, or a comment. An excerpt weighted towards active compounds, which were near 2% of everything screened. Unless noted, calls follow the shape of the dose curve; as a rule, active = well fitted curve in the direction sought with a large enough effect; inconclusive = small, poorly fitted or top-dose-only effect, or another doubt; inactive = no such curve, though single readings can be large; an effect the other way counts as inactive or inconclusive.

SMILES	TexasRed fluor	JMJD2E inh	Coupling enz	HTT ATP protect	TRb-SRC2 inh	HttQ103 aggreg
COc1ccc(-c2nc3scc(CCNS(=O)(=O)c4ccc(F)c(C(F)(F)F)c4)n3n2)cc1OC	-1%	.	.	.	2%	.
Cc1oc2c(O)c(O)ccc2c(=O)c1-c1ccccc1	-3%	13µM*	-12	5%[10 µM]	-6%	13%[9.22 µM]
CCCCn1c(CN(C)Cc2ccccc2)nc2c1c(=O)n(C)c(=O)n2C	-1%	1%	1	24%[10 µM]	5%	20µM*
COC(=O)[C@@H]1C[C@H]1[C@@H](NC(=O)OCc1ccccc1)c1ccccc1	.	.	.	5%	.	.
CN(C)c1ccc(NC(=S)c2ccccn2)cc1	0%	18µM*	-7	-51%	-4%	?
Cc1ccc(OCCSCc2nc3ccccc3[nH]2)cc1	-4%	-2%	0	-35%	-7%	0%
O=C(Nc1ccc2c(c1)OCO2)c1ccc(Br)c(S(=O)(=O)N2CCCC2)c1	-1%	-29%	-1	-7%	1%	13µM*
C[C@@H]1c2ccccc2Cn2cc3c(c21)C(=O)c1cccc(OP(=O)(O)OCc2ccccc2)c1C3=O	.	.	.	-15%[10 µM]	.	.
COc1ccc(-c2coc3ccc(O[C@@H]4O[C@@H](COC(C)=O)[C@@H](OC(C)=O)[C@@H](OC(C)=O)[C@H]4OC(C)=O)c(OC(C)=O)c3c2=O)cc1	.	.	.	-20%	.	.
O=[N+]([O-])c1cccc2c[nH]nc12	?	35µM*	-12	-58%[1.9 µM]	-18%	.
CCCCC(CC)C/C=C1\CC(C(=O)OCC)Oc2ccccc21 (centres undefined) (tested in a mixture with another compound)	-3%	.	-3	14%	-1%	.
N#C[C@@H]1[C@@H]2C(=O)N(c3ccc4c(c3)OCCO4)C(=O)[C@@H]2C2c3ccccc3C=CN21 (some centres undefined)	-5%	-18%	-34*	29%[10 µM]	-4%	-5%
COc1cccc(-c2nnc3n2N=C(c2ccc(OC)cc2OC)CS3)c1	-1%	.	2	.	-5%	.
COc1ccc(/C=N/NC(=O)c2nc(-c3ccccc3)n(-c3ccccc3)n2)c(O)c1	-2%	18µM*	8	.	-5%	-31%
NC(=O)[C@@H]1CCCN1C(=O)C(Cc1cnc[nH]1)NC(=O)C1CCC(=O)N1 (some centres undefined)	1%	.	3	.	-6%	.
CCOc1cc(CNS(=O)(=O)c2ccc3c(c2)CC(=O)N3C)cc(OCC)c1OCC	18µM*[quencher]	.	-2	.	-12%	.
Cc1ccc(S(=O)(=O)Nc2ccccc2C(=O)Nc2nc(-c3ccc(F)cc3)cs2)cc1	-2%	11%	-4	-44%[0.074 µM]	-12%	9%
CCCCCCCCCCCCCCC	-1%[201 µM]	.	.	.	5%[201 µM]	.
O=C(Nc1ccccc1)N1CCC2(CC1)CCN(C(=O)c1cnccn1)CC2	.	.	1	3.5µM*	.	.
CCC1(c2ccccc2)C(=O)NCNC1=O	-1%	-1%	2	1.4µM*!	-1%	-9%
Cc1ccc(N(CC(=O)Nc2ccccc2C(=O)NCc2ccco2)S(=O)(=O)c2ccccc2)cc1C	1%	?	-3	-19%	10%	2%
O=C1CSc2ccc(C(=O)Nc3cccc(S(=O)(=O)Nc4ccc(Br)cc4)c3)cc2N1	2%	-13%	4	38%[10 µM]	8%	7.9µM*
Cc1cccc(C2NC(=O)c3c(sc4c3CCN(C)C4)N2)c1O (centres undefined)	?	.	.	.	-19%[53 µM]	.
FC(F)(F)c1cccc(NCc2cn3cccnc3n2)c1	0%	-12%	-52*	-11%	8%	-12%
COc1ccc(NC(=O)N2c3ccc(OC)cc3C(C)=CC2(C)C)cc1	5%	?	-36*	.	-14%	?
SMILES	TexasRed fluor	JMJD2E inh	Coupling enz	HTT ATP protect	TRb-SRC2 inh	HttQ103 aggreg
Cc1cccc(-n2c(=O)[nH]c3c(C(N)=O)nc(-c4ccccc4Cl)nc32)c1	-5%	1.8µM*	1	-31%	-1%	-20%
CCN(CC)S(=O)(=O)c1ccc(/C=C/C(=O)OCC(=O)Nc2ccc(C(N)=O)cc2)cc1	-1%	-6%	4	-28%	0%	-1%
COc1cc(CSc2nnnn2-c2ccc(C)cc2)cc(OC)c1OC	-3%	-2%	-3	-24%[0.074 µM]	-6%	2.5µM*
Cc1ccc(NC(=O)c2ccc3c(c2)NC(=O)c2ccccc2S3)c(Cl)c1	8%	.	.	.	7%	.
CCn1c(/C=C/N(C)c2ccccc2)[n+](CC)c2ccc(Cl)cc21	-2%	-23%	0	-59%[10 µM]	-7%	4.5µM*
O=C(CCCn1c(=O)c2cccn2c2ccc(F)cc21)NCc1ccc(Cl)cc1	1%	.	.	.	2%	.
CC(C)(C)N=Cc1c(O)ccc2oc3c(c12)CCCC3	.	.	1	.	.	.
N#C/C(=C\c1ccc(O)c(O)c1)C(=O)c1ccc(O)c(O)c1	-6%	2.5µM*	.	-3%[1.9 µM]	-3%	.
CCCCOc1cccc(-c2cc(C(=O)NNC(=S)NCC)c3ccccc3n2)c1	0%	?	-2	-25%	3%	-15%[9.22 µM]
O=C(Nc1ccccc1Cl)C1CCN(c2nc3ccccc3nc2C(F)(F)F)CC1	-1%	.	.	.	4%	.
Nc1c(Cl)ncnc1N/N=C/c1ccccn1	-5%	20µM*	-8	36%[0.074 µM]	2%	?
CCOC(=O)c1c(NC(=O)Cc2coc3cc(C)ccc23)sc2c1CCCC2	0.1µM*[quencher]	.	.	.	?	.
c1ccc(-c2ccccn2)nc1	-2%	?	1	5%[1.9 µM]	2%	8%
Cc1ccc([N+](=O)[O-])c(C)[n+]1C	-1%	18µM*	-8	-38%	1%	32%
Cc1ccccc1N1C(=O)c2cc(S(N)(=O)=O)c(Cl)cc2N[C@H]1C	-4%[53 µM]	?	5	?	-1%[53 µM]	.
CNC(=O)[C@@H]1O[C@@H](n2cnc3c(NCc4cccc(I)c4)ncnc32)[C@H](O)[C@@H]1O	.	.	.	-3%[1.9 µM]	.	.
CCCCn1cc[n+](C)c1	-3%	.	1	.	-9%	.

Screening data as filed in PubChem BioAssay.
